DRD3 agonist = activates the human D3 dopamine receptor. P35462. D3R DiscoveRx beta-arrestin cells, luminescence, 90 min. max activation, %. 410,000 tested, 0.58% active. AID 652048; in the data active means max activation above about 30%; further: 0% is about no effect
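Agonist mode: compounds and dopamine controls were applied to plated cells for 90 min at 37 degrees C after an overnight attachment at 1500 cells/well. Luminescent read-out followed 30 - 60 minutes at room temperature with DiscoveRx detection reagent.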
GLP1R inv ag = GLP-1 receptor (human) inverse agonism; AID 624417; Potency, µM (doses to about 38.3 µM), for inactives: at the highest dose activity change, negative = inhibition, usual class: inhibitors; HEK293 GLP-1R CRE-luciferase, luminescence, 24 h; GLP-1R form is constitutively active; 410,000 tested, 1.6% active; P43220; further: potency means the concentration at half of the fitted maximal effect; on the % scale 0 is the no-effect control and ±100 the full control effect; nearly all actives have a fitted effect of over 55% in size
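Assay principle: reduced luminescence from a cAMP-responsive reporter in HEK293 cells co-expressing a constitutively active GLP-1R. Conditions: 24 hr compound incubation, 37 deg C, 5% CO2.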
HEK293 tox = cytotoxic in the GLP-1 receptor inverse agonist counter-screen; AID 624418; Potency, µM (top dose mostly 38.3 µM), for inactives: at the top dose activity change, negative = inhibition, most hits filed as inhibitors; HEK293 cAMP-luciferase reporter cells, luminescence, 24 h; 410,000 tested, 0.13% active;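 further: loss of luciferase light is scored as toxicity; potency means the concentration at half of the fitted maximal effect; on the % scale 0 is the no-effect control and ±100 the full control effect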
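Here, cytotoxicity is scored as loss of luminescence. The MLSMR collection was tested on cells seeded in medium containing 10% Nu serum, with a 24 hr compound exposure preceded by 12 hours of culture.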
ClpP mod = qHTS Assay for Activators of ClpP; purified B. subtilis ClpP, FRET peptide cleavage, 20 min; 340,000 tested, 1.9% active; Potency, µM (titrated, usually from 57.5 µM), inactives show top-dose activity change, negative = active; active means well fitted falling curve with a large enough effect; inconclusive means small, poorly fitted or top-dose-only effect; inactive means no such curve, though single readings can be large or run the other way; further: potency means the concentration at half of the fitted maximal effect; the source files actives as falling curves though it sought activators and does not explain the sign; nearly all actives have a fitted effect of over 65% in size
Target sequence (P80244 whole entry, looked up): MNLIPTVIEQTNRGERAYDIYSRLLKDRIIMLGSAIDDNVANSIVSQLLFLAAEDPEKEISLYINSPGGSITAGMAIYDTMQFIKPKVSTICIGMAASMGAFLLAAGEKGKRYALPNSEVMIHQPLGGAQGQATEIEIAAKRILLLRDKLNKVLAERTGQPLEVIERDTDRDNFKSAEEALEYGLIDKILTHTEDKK
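Buffer: 100 mM Tris/HCl pH8, 100 mM KCl, 0.05% low protease BSA, 2.5% glycerol, 0.01% Tween-20. ClpP 10 microg/mL final; 20 min RT; delta FRET normalized to ADEP and DMSO controls.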
GLP-1R agonist = GLP-1 receptor (human) agonism | HEK293 GLP-1R CRE-luciferase, luminescence, 4-6 h; cells express a hypersensitive GLP-1R form | 380,000 tested, 0.007% active | Potency, µM (top dose mostly 45.6 µM), for the others: top-dose activation, most hits filed as activators; further: potency means the concentration at half of the fitted maximal effect; % of control where 0% means no effect
D3 antag = D3 dopamine receptor (human) antagonism | max response, negative = inhibition, % | P35462 | D3R cells, DiscoveRx beta-arrestin luminescence, antagonist mode; hits give low values | 360,000 tested, 2.5% active; in the data active means max response below about -50%; inconclusive means no clear call, values can overlap the other calls; further: on the % scale 0 is the no-effect control and ±100 the full control effect
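Cells expressing the human receptor were seeded at 1500 cells/well, incubated overnight at 37 degrees C in 5% CO2, then exposed to library compounds with dopamine controls for 90 minutes at 37 degrees C before luminescent detection.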
* marks the source's active call; other numbers are inactive results; u = inconclusive; x = no result shown. Compounds with a hit are over-represented: about 5.7% of the library has one in this group of screens. Unless noted, the call rests on the fitted dose curve; in most records, active means well fitted curve in the direction sought with a large enough effect; inconclusive means small, poorly fitted or top-dose-only effect, or another doubt; inactive means no such curve, though single readings can be large; an effect the other way counts as inactive or inconclusive.

SMILES | DRD3 agonist | GLP1R inv ag | HEK293 tox | ClpP mod | GLP-1R agonist | D3 antag
Cc1ccc(S(=O)(=O)NCCCCCC(=O)Nc2ccccc2)cc1 | -0.4 | 14.7% | -3.1% | 28.2µM* | -3.4% | 6.2
COc1ccc(Sc2ccc(NC(=O)c3ccccc3Cl)cc2C#N)cc1 | -13.5 | 12.6µM* | u | u | 2.4% | 3.3
COc1ccc(N2C(=O)CC(N3CCN(c4ccccc4F)CC3)C2=O)cc1 (centres undefined) | 4.4 | 0.5% | 4.2% | 0.2% | -3.1% | -65.5*
Cc1cc(C)cc(N(C(=O)c2ccc(Br)o2)C2C=CS(=O)(=O)C2)c1 (centres undefined) | -4.0 | -0.6% | 5.3% | x | 5.6% | -5.1
O=C(O)COc1ccc(-c2nc(-c3ccccc3)c(-c3ccccc3)[nH]2)cc1 | 17.3 | 50.1% | 5.8% | x | 1.9% | 11.3
COc1ccc(C2c3[nH]c4ccccc4c3CCN2Cc2ccoc2)c(F)c1 (centres undefined) | -11.9 | 4.47µM* | 8.8% | -20.5% | -1.5% | 9.2
O=S(=O)(NCc1cccc(Br)c1)c1ccc(-c2cc(C(F)(F)F)on2)s1 | -2.8 | u | -8.4% | 1.1% | x | x
Cc1ccccc1S(=O)(=O)Oc1ccccc1C(=O)Oc1ccccc1 | -7.9 | 0.0% | 7.0% | 25.1µM* | 0.4% | 27.3
CCN1CCN(c2oc(-c3ccccc3C)nc2S(=O)(=O)c2ccccc2)CC1 | -35.8 | u | u | -3.9% | -3.3% | -83.5*
Cc1cccc(C)c1NC(=O)C1(C)CN(S(C)(=O)=O)CC(=O)N1CCCN1CCOCC1 (centres undefined) | 3.7 | -9.2% | 9.5% | -3.5% | x | 6.7
S=C(NCCc1ccccc1)N1CCN(C(=S)NCCc2ccccc2)CC1 | -3.9 | -9.6% | -0.4% | -18.1% | 2.5% | 22.7
COc1ccc(-c2nc3cc(NC(=O)Cc4ccc(OC)c(OC)c4)ccc3o2)cc1 | 8.5 | 33.9% | 3.1% | 14.1µM* | 12.0% | 17.6
C=C(C)[C@@H]1C2=CC(C(=O)OC)=C(C[C@@H](C(=C)C)[C@H]3O[C@H]3C3=C[C@H]1OC3=O)O2 | x | x | x | -4.1% | x | x
Cc1cc(Nc2ccccc2)nc(NCc2ccccc2)n1 | -8.9 | 8.91µM* | u | -13.4% | 15.1% | u
CCOC(=O)C1(CCCc2ccccc2)CCN(Cc2ccn[nH]2)CC1 | -18.2 | 4.47µM* | 14.0% | x | 12.5% | -18.8
Cc1ccc(NC(=O)CCS(=O)(=O)c2ccc(Br)s2)c(Br)c1 | 4.0 | -14.8% | -7.6% | 0.3% | x | x
COc1ccc(CCC(=O)N2c3ccccc3N=C(c3ccc(C(F)(F)F)cc3)C2C(=O)NC(C)C)cc1 (centres undefined) | 86.3* | -8.9% | 0.8% | -29.4% | x | 0.0
CCCCn1nnnc1C(c1ccccc1)N1CCN(c2ccccn2)CC1 (centres undefined) | -4.1 | -2.3% | 0.5% | -2.9% | 3.3% | -18.8
Cc1cccc(NS(=O)(=O)c2ccc(C(C)(C)C)cc2)n1 | -0.4 | 18.6% | 3.4% | 4.3% | 12.1% | 5.6
CCN(CC)C(=O)C1CCCc2c1[nH]c1ccc(Cl)cc21 (centres undefined) | 1.9 | 4.47µM* | -16.1% | 1.4% | -7.2% | 8.3
CCCCCCCCN1C(=O)[C@H](CC(=O)NCCc2ccccc2OC)C[C@@]2(C(=O)OCC)CCC=C12 | -5.3 | 12.6µM* | -13.7% | -4.8% | x | -7.2
OC[C@H]1OC([S-])[C@H](O)[C@@H](O)[C@@H]1O.[Au+] (some centres undefined) | 4.1 | x | x | x | x | x
Cc1c(Cl)cccc1-c1ccc(C(=O)Nc2ccc(F)cc2)o1 | -18.2 | u | -5.8% | u | x | x
CNC(=O)c1cc2c(s1)-c1ccccc1CC2 | -1.6 | -9.2% | -9.2% | 3.7% | 19.6% | -1.0
CCN(CC)S(=O)(=O)c1cccc(C(=O)N[C@H](C(=O)NCc2ccccc2F)C(C)C)c1 | -4.2 | u | 1.7% | -5.7% | -0.6% | u
CCCc1nc2ccccc2c(C(=O)OCC(=O)N2CCc3ccccc32)c1CC | 70.0* | 2.82µM* | 4.1% | -5.2% | -4.1% | 82.9
CC(C)C[C@H]1C(=O)N2CCC[C@H]2[C@]2(O)O[C@](NC(=O)C3C=C4c5cccc6[nH]c(Br)c(c56)C[C@H]4N(C)C3)(C(C)C)C(=O)N12 (some centres undefined) | 20.9 | -2.9% | 8.8% | -15.0% | 3.1% | -55.1*

Screening results as filed in PubChem BioAssay.
